Screening results: PubChem BioAssay, National Center for Advancing Translational Sciences (NCATS)
D2 antag = antagonizes the human D2 dopamine receptor | HEK293 TREx D2 cells, calcium flux, dopamine EC80 | P14416 | AID 485344 | inhibition, % at 10 µM | actives 2% (n = 340,000); in the data active = inhibition above about 30%; inactive = below that, where a call was filed; note: 0% is about no effect
Target sequence (P14416 whole entry, looked up): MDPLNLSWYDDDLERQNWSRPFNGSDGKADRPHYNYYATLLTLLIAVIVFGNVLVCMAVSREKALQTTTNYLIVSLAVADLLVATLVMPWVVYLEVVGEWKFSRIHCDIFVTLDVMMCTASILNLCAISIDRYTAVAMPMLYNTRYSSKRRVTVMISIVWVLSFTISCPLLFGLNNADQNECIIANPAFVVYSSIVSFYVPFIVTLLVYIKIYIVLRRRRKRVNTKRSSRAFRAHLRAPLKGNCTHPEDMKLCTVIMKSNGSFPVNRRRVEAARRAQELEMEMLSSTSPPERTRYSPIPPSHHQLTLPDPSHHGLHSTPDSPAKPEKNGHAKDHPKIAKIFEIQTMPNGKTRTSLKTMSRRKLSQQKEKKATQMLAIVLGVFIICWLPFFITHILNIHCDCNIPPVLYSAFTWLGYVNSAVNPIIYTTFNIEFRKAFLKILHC
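HEK293 T-REx D2 cells, tet-induced, calcium dye no-wash. Cpd pintool add, 180 s kinetic, then EC80 DA, 180 s kinetic. Ca flux read.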
D2 ag-1 = human D2 receptor agonism in beta-arrestin assay; P14416; DiscoveRx PathHunter D2 beta-arrestin, luminescence, 90 min; 100% = 57 uM dopamine signal; actives 0.084% (n = 360,000); activation, % (concentration not given with the values); AID 624465; in the data active = activation above about 40%; inconclusive = between about 15% and that limit
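DiscoveRx PathHunter D2 beta-arrestin cells (2,100/well) attached overnight, then compound-stimulated 90 min at 37 C in HBSS/10 mM HEPES/0.1% Tween-20 buffer; beta-galactosidase complementation read by luminescence after 1 h at ambient temperature. Dopamine 57 uM final (EC100) as control.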
D2 PAM-1 = positive allosteric modulators of human D2 dopamine receptor; DiscoveRx D2 beta-arrestin cells, luminescence, 90 min; 100% = 57 uM dopamine signal; potentiation, % (no concentration beside the values); actives 0.23% (n = 360,000); AID 624464; in the data active = potentiation above about 50%; inconclusive = mostly about 30% to 49%
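D2 cells co-treated with compound plus 50 nM dopamine (EC20) for 90 min at 37 deg C to detect potentiation. Beta-arrestin recruitment was read as enzyme-fragment luminescence after 1 h at ambient temperature. Full response was set by 57 uM dopamine.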
D2 PAM-2 = D2 dopamine receptor (human) potentiation; actives 0.34% (n = 340,000); P14416; HEK293 T-REx D2, calcium flux, EC20 dopamine potentiation; potentiation, % at 10 µM;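 active = potentiation over 3 SD above the plate norm, cut at about 30% in these data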; note: 0% is about no effect
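Potentiation of an EC20 dopamine calcium response measured kinetically over 180 s, after a preceding 180 s compound-only read flagging agonists. Cells: inducible Hek293 Trex D2 line, 4000/well, cultured overnight at 30 C before dye loading.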
D2 ag-2 = agonists of human D2 dopamine receptor; actives 0.53% (n = 340,000); HEK293 T-REx D2 cells, calcium flux agonist mode; P14416; activation, % at 2 µM; AID 485358;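 active = activation over 3 SD above normal in the single-dose calcium agonist read, cut at about 30% in these data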; note: 0% is about no effect
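Calcium-flux readout, 1 cycle/sec over 180 s following compound pin transfer, in inducible HEK293 Trex D2 cells (force-coupled); dopamine controls included. Positive calcium responses during this window marked compounds as potential agonists.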
* hit, by the source's call; ? = inconclusive; . = no result given. Only some compounds are listed: those with a hit (about 2.4% of all), similar ones and a draw of the others.

SMILES | D2 antag | D2 ag-1 | D2 PAM-1 | D2 PAM-2 | D2 ag-2
Cc1ccc(-n2nc(C(=O)N3CCN(c4cc(Cl)ccc4C)CC3)c(=O)n(C)c2=O)cc1 | . | . | . | -11.9 | 1.7
CN(C(=O)c1cccc(NC(=O)Cc2ccc(NC(=O)C3CCN(C(=O)c4ccccc4)CC3)cc2)c1)C1CCC1 | . | 3.9 | 6.5 | . | .
CN(Cc1ccccc1)C(=O)c1ccc(NC(=O)Cc2ccc(NC(=O)C3CCN(C(=O)C4CCC4)CC3)cc2)cc1 | . | -1.2 | . | . | .
O=C(/C=C/c1cccs1)NC1CCS(=O)(=O)C1 (configuration not stated) | -9.2 | 1.8 | -0.9 | -8.1 | 31.8*
S=C1NC2(CCCCC2)Cc2ccccc21 | 32.0* | -1.9 | -6.4 | -5.8 | -0.8
O=C1c2ccccc2-c2onc3ccc(NCc4ccco4)c1c23 | 17.6 | ? | 111.7* | 1.4 | 29.9
CCCOc1ccc(CC2C(=O)Nc3ccc(Br)cc32)cc1 (configuration not stated) | . | . | . | 6.7 | -2.2
CCOc1ccc(NC(=O)Cn2c(=O)n(-c3ccc(C)cc3)c(=O)c3cc(OC)c(OC)cc32)cc1 | . | . | . | 12.6 | 0.0
CC(=O)N1c2ccc(S(=O)(=O)N3CCCC3C(=O)Nc3ccc(C)cc3)cc2CC1C (configuration not stated) | 36.7* | 14.1 | -2.2 | 4.8 | -0.4
O=C(Nc1ccc(S(=O)(=O)Nc2nccs2)cc1)c1cccc(N2C(=O)c3ccccc3C2=O)c1 | -12.4 | -1.4 | -7.8 | 3.7 | 0.4
COc1ccccc1-n1cnc2c(c1=O)c1nc3ccccc3nc1n2-c1ccc(C)cc1 | -24.0 | -3.8 | -14.0 | 32.7* | -1.6
CC1CCC(C(=O)NC(C(=O)OCC(=O)c2ccccc2)C(C)C)CC1 (configuration not stated) | . | . | . | -8.8 | -1.2
O=C1N[C@@H](Cc2ccccc2)C(=O)N2CCCC12 (some centres not stated) | . | -3.3 | -6.3 | . | .
COc1ccccc1C(=O)Nc1nc2ccccc2[nH]1 | -8.7 | -3.9 | -6.7 | 2.7 | -0.4
O=C1c2ccccc2C(O)N1Cc1cccs1 (configuration not stated) | 46.8* | -2.7 | -1.4 | 4.5 | -0.1
O=C(CCc1nc2ccccc2c(=O)[nH]1)Nc1ccc(N2CCCCC2)cc1 | 76.7* | 1.2 | -10.4 | -3.0 | -5.3
CN(C)CCOC(c1ccccc1)c1ccccc1 | -12.6 | -5.8 | -11.4 | -12.0 | 1.9
CCCCNc1sc(S(=O)(=O)CC)nc1S(=O)(=O)c1ccc(C)cc1 | . | . | . | 12.4 | 0.7
OCC1(CCc2ccccc2)CCN(Cc2cnc(N3CCCC3)s2)CC1 | . | -3.2 | -34.3 | . | .
CCOc1ccc(-n2c(SCC(=O)NC)nnc2-c2ccco2)cc1 | 36.3* | 1.8 | -1.6 | 7.2 | 0.5
COc1cccc(CNS(=O)(=O)c2cc(Br)cc3c2N(C(C)=O)C(C)C3)c1 (configuration not stated) | 39.9* | -1.3 | -12.7 | -23.1 | 0.2
CN(CC(=O)NC(=O)NCc1ccccc1)CC(=O)Nc1ccc(Cl)c(C(F)(F)F)c1 | 35.2* | 3.4 | -9.9 | 12.4 | -0.4
COc1ccc(OC)c(NC(=O)CCN2CCN(c3ccccc3OC)CC2)c1 | 71.9* | -2.2 | -79.3 | -19.8 | 13.8
O=C1CN(O)C=C2N=c3ccccc3=C2N1c1ccc([N+](=O)[O-])cc1 | 24.0 | -0.1 | 102.8* | 15.8 | 0.7
O=C(NCc1ccccc1)C(=O)Nc1nc(C23CC4CC(CC(C4)C2)C3)cs1 | 32.2* | -4.2 | -22.9 | 1.7 | 0.0
SMILES | D2 antag | D2 ag-1 | D2 PAM-1 | D2 PAM-2 | D2 ag-2
Cc1cc(C)cc(NC(=O)CCc2nnc3n(C)c(=O)c4sccc4n23)c1 | . | . | . | -0.5 | 1.5
COc1ccc(S(=O)(=O)NCC(c2ccco2)S(=O)(=O)c2cccs2)cc1F (configuration not stated) | . | . | . | -0.7 | 2.8
O=C1CC(c2ccccc2)CN1C(=O)c1cccnc1 (configuration not stated) | 2.5 | -4.8 | -8.2 | 3.8 | 0.1
COc1ccc(-c2noc(-c3ccc(N4CCC(C)CC4)c([N+](=O)[O-])c3)n2)cc1OC | . | . | . | -9.0 | .
CC1CCN(CCCNC(=O)c2cc(Sc3ccc(F)cc3)nc3ccccc23)CC1 | . | . | . | . | -0.8
COC(=O)c1c(NC(=O)c2ccco2)sc(C(=O)N(C)C)c1C | -20.7 | -3.4 | -12.4 | 77.3* | 0.7
Cc1ccc(CNC(=O)CCCCCn2c(=O)c3sccc3n(CC(=O)N3CCCCC3C)c2=O)cc1 (configuration not stated) | . | . | . | -4.8 | -1.9
COc1cc(C(=O)NNC(=O)C2CSC3(C)CCC(=O)N23)cc(OC)c1OC (configuration not stated) | 40.6* | -1.1 | -0.9 | 8.7 | -1.0
O=C(Nc1ccccc1)N1CCCc2ccccc21 | -14.7 | -1.7 | 17.9 | 47.0* | -1.2
CCc1nn2c(-c3ccco3)ccnc2c1-c1ccccc1 | . | . | . | 9.3 | 1.2
CCc1c(C)sc2c1CCN(C(=O)Nc1cc(C)ccc1C)C2c1ccc(OC)cc1 (configuration not stated) | . | . | . | . | 0.7
Cc1cc(=O)c2c(o1)C(=O)c1occc1C2=O | . | ? | 52.2* | . | .
Cc1ccc2[nH]cc(C(c3ccccc3)c3ccc(C)s3)c2c1 (configuration not stated) | . | . | . | 3.2 | 0.2
C=CCc1ccc(OCCOCCOc2ccc(C)cc2[N+](=O)[O-])c(OC)c1 | -20.5 | -2.5 | -15.0 | 13.4 | 0.1
CCC1COCCS(=O)(=O)N1Cc1cccc(Cl)c1 (configuration not stated) | 47.1* | -1.8 | -4.8 | 4.4 | -0.1
C=CCNC(=O)CN1C2CCCC1CC(NC(=O)c1ccccc1C)C2 (configuration not stated) | -24.3 | -2.3 | -19.6 | 40.8* | -0.2
CC(=O)Nc1ccc(S(=O)(=O)N2CCCN(S(=O)(=O)c3ccc(NC(C)=O)cc3)CC2)cc1 | 3.1 | -0.1 | 6.9 | 4.9 | 0.1
Cc1nc2c(C(=O)NCCc3ccc(Cl)cc3)c[nH]n2c(=O)c1Cc1ccccc1F | . | . | . | -16.3 | .
COc1ccccc1CNS(=O)(=O)c1ccc2c(c1)oc(=O)n2C | -2.4 | 1.6 | -0.1 | -6.1 | 1.4
Cc1ccc(NC(=O)C2CCN(S(=O)(=O)c3ccc4c(c3)NC(=O)CO4)CC2)cc1 | 32.0* | -2.7 | -10.3 | -19.5 | 7.0
COc1ccc(CCNC(=O)[C@@H](NC(N)=O)C(C)C)cc1 | 50.1* | -0.3 | -20.6 | -0.7 | 10.5
COc1ccc(-c2nnn(CC(=O)c3c[nH]c4ccccc34)n2)cc1OC | -10.4 | 2.4 | 5.4 | -8.1 | -1.5
Cc1cccc(CNC(=O)C2CCN(S(=O)(=O)c3cccc4nonc34)CC2)c1 | . | . | . | 10.8 | .
O=C1c2cccc3cccc(c23)C(=O)N1c1ccc(O)cc1 | 3.5 | 3.1 | -1.2 | -2.1 | 0.4
CCOC(=O)c1cccc(-n2nnc3c(sc4nc(C)c(Br)c(C)c43)c2=O)c1 | . | . | . | -5.4 | .
COc1ccc(OC)c(NC(=O)C2CCN(S(=O)(=O)c3c(C)noc3/C=C/c3ccc(C)cc3)CC2)c1 | . | . | . | 7.5 | 0.0
